Experimental data as given in PubChem BioAssay AID2289 (National Center for Advancing Translational Sciences (NCATS), 2010).
Among all 340,000 compounds or so, about 3,300 (0.97%) were called active. Inconclusive results (about 9%) are left out. Calls follow the shape of the dose curve; as a rule, active = well fitted inhibition curve with a large enough effect; inconclusive = small, poorly fitted or top-dose-only effect, or effect the other way; inactive = flat fitted curve, though single readings scatter. This is one part of the list.

Test: qHTS Assay for Modulators of miRNAs and/or Inhibitors of miR-21; also: nearly all actives have a fitted effect of over 55% in size
Conditions: HeLa miR-21-FLuc reporter, luciferase luminescence, 48 h; actives lower the signal
Procedure, shortened: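 HeLa miR-21-FLuc reporter line, endogenous miR-21; 2000 cells/well in DMEM/10% FBS; compound titration up to ~40uM final, 48 h, 37 degree Celsius; luciferase detection reagent, 15 min lysis, CCD luminescence.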
Potency is read from the fitted curve at half-maximal effect.

Potency, active:
CCOC(=O)c1ccc(Nc2cnc3ccccc3n2)cc1 1.47 µM
O=C(NN=C1CCCC1)c1cccs1 1.65 µM
Cc1ccc2nc(-c3ccc(NC(=O)COc4ccccc4C(C)(C)C)cc3)sc2c1 6.56 µM
Cc1ccccc1OCCSc1nnc(C)n1-c1ccccc1 14.7 µM
CCC(=O)Nc1cc(C(=O)OCC(=O)c2ccccc2Cl)ccc1C 10.4 µM
Fc1ccc(/C=C/c2nnc(-c3cccs3)o2)cc1 2.07 µM
Nc1cccc2c1C(=O)N(CCOc1ccc(F)cc1)C2=O 0.826 µM
Cn1c(COc2ccc(F)cc2)nc2ccccc21 2.93 µM
COc1ccc(Cn2c(SCC#N)nc3ccc(N4CCOCC4)cc3c2=O)cc1 6.56 µM
Cc1nn(-c2ccccc2)c(Cl)c1/C=N/Nc1nc2ccccc2[nH]1 0.293 µM
COc1ccc(N/C=C/C(=O)c2ccc(Cl)cc2)cc1 1.04 µM
CN(C)/C=N/c1sc2c(c1C#N)CCCCC2 5.21 µM
O=C(NC1CCCC1)c1cc(-c2cccs2)on1 2.33 µM
Cc1ccc(-c2onc3ccc(C(=O)O)cc23)cc1 1.17 µM
COc1cccc(C(=O)/C=C/Nc2ccc(S(=O)(=O)Nc3onc(C)c3C)cc2)c1 13.1 µM
O=C(c1ccc(-c2cccc(Cl)c2Cl)o1)N1CCOCC1 4.65 µM
CCC(=O)Nc1ccc2oc(-c3cccnc3)nc2c1 8.26 µM
COc1ccc(COc2ccc3c(C)cc(=O)oc3c2)cc1 2.33 µM
Cc1cccc(NC(=O)c2ccc3c(c2)OCCO3)c1C 4.65 µM
C=CCn1c(C)nc2c(sc3nc4c(cc32)COC(C)(C)C4)c1=O 0.656 µM
Cc1ccc(NC(=O)/C(C#N)=C/c2ccc(C)o2)cc1 0.329 µM
CC(=O)Nc1ccccc1C(=O)C(=O)Nc1ccc(C)c(C)c1 5.21 µM
c1ccc(CSc2nnc3ccc(-c4cccs4)nn23)nc1 7.36 µM
Cc1nc2cc(-c3ccc(Cl)cc3)nn2c(NCCN(C)C)c1C 5.85 µM
Cc1ccc(CNc2ccc3c(c2)ncn3C(C)C)cc1 3.29 µM
COc1ccc(Br)c(-c2nnc(CS(=O)(=O)c3ccccc3)o2)c1 14.7 µM
COC(=O)c1c(-c2cccs2)csc1NC(=O)c1cccc(Cl)c1 0.656 µM
CCc1ccc(NC(=O)c2ccccc2SC)cc1 7.36 µM
CCCCCCOC(=O)c1ccc(OC(=O)c2cccnc2)cc1 6.56 µM
O=C(NCc1ccccc1)C(=O)Nc1cccc(C(=O)O)c1 0.185 µM
CCCCNC(=O)N(C)c1nc2ccccc2s1 8.26 µM
C=CCOc1cccc(/C=C/c2nc3ccccc3c(=O)[nH]2)c1 0.826 µM
c1ccc(Nc2nnc(-c3cccnc3)s2)cc1 0.261 µM
Cc1ccc(OCCn2c(=O)n(C)c3ccccc32)cc1 7.36 µM
COc1cc(C)ccc1OCc1cc(C(=O)N(C)CCCN2CCOCC2)no1 6.56 µM
CN1/C(=C\C(=O)c2cccc([N+](=O)[O-])c2)Sc2ccccc21 0.329 µM
O=C(COc1ccccc1[N+](=O)[O-])Nc1ccc2c(c1)OCO2 3.29 µM
N#Cc1ccc(/C=C(\C(=O)C(=O)O)c2ccc3ccccc3n2)cc1 1.04 µM
FC(F)(F)c1ccc(NCc2ccccn2)nc1 13.1 µM
CCCc1ccc2oc(C(=O)N(C)Cc3ccn[nH]3)c(C)c2c1 10.4 µM
COc1ccc(CCn2nc(C)c([N+](=O)[O-])c2C)cc1 4.14 µM
Cn1c(NC(=O)CCc2ccccc2)cc(=O)n(C)c1=O 3.69 µM
Cc1ccc(-n2c(C)c(C)c3c(NCCCO)ncnc32)cc1 7.36 µM
Nc1ccc2oc(-c3ccccc3Cl)cc(=O)c2c1O 6.56 µM
CCS(=O)(=O)c1ccc2oc(Nc3ccccc3Cl)nc2c1 1.85 µM
O=C(COc1ccc(Cl)cc1Cl)c1ccc[nH]1 10.4 µM
COc1ccc(-c2nn(-c3ccccc3)cc2N)cc1 3.69 µM
C/C(=N\NC(=O)c1nn(C)cc1Br)c1ccc(NC(=O)c2ccncc2)cc1 18.5 µM
c1cn2c(NC3CCCC3)c(-c3ccc(N4CCOCC4)cc3)nc2cn1 6.56 µM
COc1ccc2c(c1)-c1nc(NC(=O)c3ccco3)sc1CC2 13.1 µM
FC(F)(F)c1cccc(N/N=C/c2ccccc2)c1 6.56 µM
CC1CCCN(c2nc3ccsc3c(=O)s2)C1 (stereo not drawn) 8.26 µM
O=C(N=C1N=C2C=CC(Br)=CN2Cc2ccccc21)c1ccc([N+](=O)[O-])cc1[N+](=O)[O-] 3.69 µM
Cc1cccc(-n2ncc3c(NCCCn4ccnc4)ncnc32)c1 10.4 µM
Cc1ccccc1OCc1nc2ccccc2n1C 1.04 µM
O=C(CNC(=O)c1cccs1)c1ccc(Br)cc1 3.29 µM
Cc1nc2cc(NC(=O)C3COc4ccccc4O3)ccc2s1 (stereo not drawn) 4.14 µM
O=C1/C(=C/c2ccco2)CCc2ccccc21 18.5 µM
COC(=O)Nc1ccc2c(c1)ncn2C1CCCCC1 18.5 µM
Clc1ccc(-c2nc(-c3cnccn3)no2)cc1 0.521 µM
O=C(O)C(=O)/C(=C\c1ccsc1)c1ccc2ccccc2n1 1.47 µM
COC(=O)c1ccc(-c2ccc(Cl)cc2)nc1C 1.47 µM
O=C(Nc1ncc(Cc2cccc(Cl)c2)s1)C1CCCO1 (stereo not drawn) 7.36 µM
C=C(C)C1CC=C(C)/C(=N/NC(=O)c2ccoc2C)C1 (stereo not drawn) 4.65 µM
Cc1nnc(OCc2nc3ccccc3n2C)c2ccccc12 16.5 µM
CN1N=C(C(=O)Nc2ccc3c(c2)CCC3)CCC1=O 9.27 µM
O=C(O)C1CC=CCC1C(=O)NCCc1csc(-c2ccccc2)n1 (stereo not drawn) 18.5 µM
O=C1c2ccccc2S(=O)(=O)N1CC1CC(c2ccc(Cl)cc2)=NO1 (stereo not drawn) 2.93 µM
O=C1c2ccccc2S(=O)(=O)N1CC1CC(c2ccccc2Cl)=NO1 (stereo not drawn) 4.14 µM
O=C(COC(=O)Cn1cnc2ccccc21)Nc1ccc2c(c1)C(=O)c1ccccc1C2=O 2.07 µM
COc1ccc(Nc2ncnc3c2c(C)c(C)n3CCO)cc1 0.736 µM
Cc1c(C)n(CCO)c2ncnc(Nc3ccc(F)cc3)c12 14.7 µM
COc1ccccc1Nc1ncnc2c1c(C)c(C)n2CCO 14.7 µM
O=[N+]([O-])c1ccc(N/N=C/c2cccc(O)c2O)cc1 6.56 µM
CCCOc1ccc(/C=N/Nc2ccccc2[N+](=O)[O-])c(O)c1 0.0656 µM
O=[N+]([O-])c1ccccc1N/N=C/c1cccc(O)c1O 2.61 µM
O=[N+]([O-])c1ccccc1N/N=C\c1ccccc1Cl 0.656 µM
COc1ccccc1/C=N\Nc1ccccc1[N+](=O)[O-] 1.04 µM
O=[N+]([O-])c1ccccc1NC(=S)N/N=C/c1ccc(O)c(O)c1 1.85 µM
O=C(CCS(=O)(=O)c1ccccc1)NC12CC3CC(CC(C3)C1)C2 2.07 µM
O=C(CCCc1ccccc1)NC12CC3CC(CC(C3)C1)C2 1.65 µM
CCCC(=O)N=C1SC2CS(=O)(=O)CC2N1c1ccc(-c2nc3ccc(C)cc3s2)cc1 (stereo not drawn) 2.93 µM
Cc1ccc2nc(-c3ccc(N4C(=NC(=O)CCC(=O)O)SC5CS(=O)(=O)CC54)cc3)sc2c1 (stereo not drawn) 3.29 µM
Nc1nc(-c2cccnc2)nc2sc3c(c12)CCCC3 4.65 µM
NNc1nc(-c2ccccc2)nc2sc3c(c12)CCCC3 0.464 µM
NNc1nc(-c2ccccc2Cl)nc2sc3c(c12)CCCC3 5.21 µM
CC1CCN(C(=O)c2cccc(NC(=O)c3nsc4ccccc34)c2)CC1 7.36 µM
CC1CCN(C(=O)c2ccc(NC(=O)c3nsc4ccccc34)cc2)CC1 1.85 µM
CCOC(=O)C1CCCN(C(=O)c2ccc(NC(=O)c3nsc4ccccc34)cc2)C1 (stereo not drawn) 3.69 µM
COc1ccc2nc(Nc3ccc4c(c3)OCO4)sc2c1 4.65 µM
COc1ccc2nc(Nc3nc4cc5c(cc4s3)OCCO5)sc2c1 13.1 µM
COc1ccc(Nc2nc(C)c(-c3ccccc3)s2)cc1 6.56 µM
COC(=O)CCc1sc(Nc2ccccc2)nc1-c1ccc(OC)cc1 16.5 µM
COc1ccc(Nc2nc3ccc(OC)cc3s2)cc1 3.69 µM
O=c1c2c(nc3cc(-c4ccc(F)cc4)[nH]n13)CCC2 1.04 µM
COC(=O)C1C(=O)C=C(Nc2ccc(F)cc2)CC1c1ccc(OC)cc1 (stereo not drawn) 10.4 µM
Cc1ccc2c(Cl)c(C(=O)NCCc3ccccc3)sc2c1 6.56 µM
Cc1cc(OCC(=O)N(C)C2CCCCC2)ccc1Cl 1.65 µM
Cc1cn(CCC(=O)Nc2ccccc2N2CCOCC2)c2ccccc12 9.27 µM
CCCS/C(N)=N/N=C/c1cc(C)ccc1O 1.47 µM
COc1cc(Cl)c(NC(=O)c2cc3ccccn3n2)c(OC)c1 6.56 µM
CC(C)Oc1ccc(CNC(=O)c2cc3ccccn3n2)cc1 6.56 µM
CCOc1ccc(CNC(=O)c2cc3ccccn3n2)cc1 7.36 µM
